# “And” between values parts separate entries of the source, which are not always exact repeats. Equal values may be shown once. About 83,000 compounds went through this panel and 20% of them were active in at least one assay; those are over-represented in the sample as a whole.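 Single-dose data. Exposure time 48 hours. Values below 10 considered active.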 A number with no mark means an inactive call. The source made the active and inactive calls.
# Tested on: MDA-MB-468 breast
# Test: NCI-60 one-dose screen, 48 h (100 = growth as untreated, 0 = no growth, -100 = all killed)
# Settings: 10 µM unless noted
row,Compound,growth
1,Cn1c(=O)c2c(nc(Br)n2CC(=O)Nc2ccc(F)cc2)n(C)c1=O,109%
2,O=C(NCCN1CCOCC1)Nc1ccc(-c2cc3c(Nc4ccc(Oc5cccc(C(F)(F)F)c5)c(Cl)c4)ncnc3s2)cc1,-28.3% (active)
3,S=c1[nH]nc(CSc2ncnc3c2c(-c2ccccc2)cn3-c2ccc(Cl)cc2)o1,108%
4,CC[C@H](CC[C@@H](C)[C@H]1CC[C@H]2[C@@H]3CC(=O)C4=CC(=O)/C(=C/c5ccc([N+](=O)[O-])cc5)C[C@]4(C)[C@H]3CC[C@]12C)C(C)C,104%
5,COc1cc(C(=O)C[n+]2ccccc2)ccc1OC(C)=O,101%
6,Cc1nc(-c2ccccc2)cc2c(O)c(C(=O)N/N=C/c3ccc(N(C)C)cc3)[nH]c(=O)c12,77.6%
7,Nc1ncnc2c1ccn2-c1cccc(NC(=O)c2ccc(N3CCOCC3)c(C(F)(F)F)c2)c1,40.3%
8,CCC(CCC(C)C1CCC2C3CC=C4CC(O)CCC4(C)C3CCC12C)C(C)C (stereo not given) (tested in a mixture with another compound),114%
9,C[C@H]1C(=O)C23CCC1C[C@@]21O[C@@H]2C(C)(C)C=CC(=O)C23COC1=O,102%
10,CC(C)C[C@@H](NC(=O)[C@@H](Cc1ccccc1)NC(=O)c1cnccn1)B1Oc2ccc(C[C@H](NC(=O)[C@H](Cc3ccc4c(c3)OB([C@@H](CC(C)C)NC(=O)[C@@H](Cc3ccccc3)NC(=O)c3cnccn3)O4)NC(=O)[C@@H](N)CC3CCC4OB([C@@H](CC(C)C)NC(=O)[C@@H](CC5CCCCC5)NC(=O)C5CNCCN5)OC4C3)C(=O)NCCCC[C@@H]3NC(=O)[C@@H](Cc4ccccc4)NC(=O)[C@H](CC(=O)O)NC(=O)CNC(=O)[C@H](CCCNC(=N)N)NC3=O)cc2O1 (stereo not given in full),-41.5% (active)
11,S=C(N/N=C/c1cc(Cl)cc(Cl)c1)NC12CC3CC(CC(C3)C1)C2,104%
12,CCOC(=O)c1c(NC(=O)c2ccc(C(C)(C)C)cc2)sc2cc(O)ccc12,87.9%
13,COc1cc2ncnc(Oc3ccc(NC(=O)Nc4ccc(C5(C#N)CCCC5)cc4)c4ccccc34)c2cc1OC,38.2%
14,N#CCc1cccc2ccccc12,112%
15,C=CCc1cc(OC)c(O)c(OC)c1,112%
16,COc1cccc(-c2cc(-c3cccc(NS(C)(=O)=O)c3)nc(N)c2C#N)c1O,2.89% (active)
17,C=CCn1cc(-c2nc3ccccc3s2)c2cc(-c3ccc4c5c(cccc35)C(=O)N(N)C4=O)ccc21,95.4%
18,Cc1cc(Br)c(N)c(Br)c1,98.3%
19,COc1cc(C)cc(-c2c(-c3cc(N4CC(O)C4)nc(-c4cccnc4)n3)cnn2C)c1,80.2%
20,Nc1ccc(N=Nc2ccc(S(=O)(=O)O)cc2)cc1S(=O)(=O)O,150% and 75.5%

row,Compound,growth
1,CCOc1cccc(/C(N)=N/C(N)=N/c2nc3ccccc3s2)c1,85.6%
2,CC1=C(CC(=O)c2cccc([N+](=O)[O-])c2)C(=O)c2ccccc2C1=O,-52.5% (active)
3,C#C[C@]1(O)CC[C@H]2[C@@H]3CC=C4c5sc(-c6ccc(F)cn6)nc5CC[C@]4(C)[C@H]3CC[C@@]21C,43.4%
4,COc1ccc(/C=C2\Oc3cc(OCCCN4CCCC4)ccc3C2=O)cc1,74.1%
5,COc1c(B(O)O)cc(C)cc1-c1nc2ccc3[nH]ncc3c2c2c1CCCC2,28.2%
6,Cc1ccc(Nc2nc(-c3ccc(F)cc3)c(C#N)c(=O)n2C)cc1,62.1%
7,CC(=O)O[C@H]1CC[C@@]2(C)[C@@H](CC[C@@H]3[C@@H]2CC(=O)[C@@]2(C)[C@H]3C[C@@H](C3CCCC3=O)[C@@H]2C(C)=O)C1 (stereo not given in full),114%
8,O=C(CCl)N1c2cccc3cccc(c23)N(C(=O)CCl)C1c1cn(-c2ccccc2)nc1-c1cccc([N+](=O)[O-])c1,101%
9,O=C1OCC/C1=C\OCCCO/C=C1\CCOC1=O,92.8%
10,COc1ccccc1Nc1nnc(COc2ccc(CNC(=O)CCCC/C=C/C(C)C)cc2OC)o1,99.7%
11,CCOC(=O)c1cc(/C(=N\O)c2cc(OC)c(OC)c(OC)c2)n2c(C)cccc12,21.8%
12,CCCCCCN(CCCCCC)CCC(=O)Nc1ccc(S(=O)(=O)c2ccc(NC(=O)CCN(CCCCCC)CCCCCC)cc2)cc1,92.9%
13,Cc1ccc(NC(=O)NC2CCCCC2)cc1,93.5%
14,CCCN(CCC)C(=O)c1ccc(C)cc1,96.3%
15,CCCCc1nc(Cl)c(C2CC(c3ccc(S(N)(=O)=O)cc3)=NN2c2cc(Cl)cc(Cl)c2)[nH]1 (stereo not given),22.1%
16,c1ccc(COc2ccc(Nc3ncnc4c3cnn4-c3ccccc3)cc2)cc1,93.1%
17,O=C(Nc1cccc(NC(=O)C2CCCCC2)c1)c1ccccn1,116%
18,CCCCCOc1ccc(C(=O)/C(Br)=C/C(=O)O)cc1,89.2%
19,CCNCC(C)(C)O,115%
20,CCOC(=O)CSCCC#N,109%

# Reference: PubChem BioAssay (NCI)
